Assay [1] has as its target Solute carrier family 12 member 5 (Homo sapiens) (UniProt Q9H2X9). Put plainly: retest of KCC2 transport modulators without sodium – cell-based, HEK293 KCC2, thallium flux, secondary assay, confirmation (AID 1713;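 active = thallium flux slope above the same plate's solvent-only control mean plus 3 SD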). The note with it: FluoZin2 fluorescence, at 10 µM, active compounds read high.
A short description of a further assay: PubChem AID 1714.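 Note: raw slope of fluorescence over initial fluorescence between 10 and 20 s after thallium.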 The note with it: HEK293-KCC2 + bumetanide/ouabain, thallium flux FluoZin2; at 10 µM; active compounds read high.
Assay [2] addresses Solute carrier family 12 member 5 (Homo sapiens) (UniProt Q9H2X9). Kind of assay: retest of KCC2 transport modulation, ouabain-free – cell-based, HEK293 KCC2, thallium flux, FluoZin2, secondary assay 2, confirmation (AID 1715;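 active = thallium flux slope more than 3 SD above or below the plate's solvent-only control mean, mostly below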;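 note: raw slope with 0.1% DMSO as baseline and bumetanide as block control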). The settings on record: HEK293-KCC2, thallium flux FluoZin2 fluorescence; at 10 µM; actives lie on both sides; F/F0 rise rate, 10–20 s post-thallium.
A short description of assay [3]: compound effects on native HEK Tl+ uptake – HEK cells, counterscreen 1, counter-screen for KCC2 modulator project, confirmation (AID 1716;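 active = thallium flux rate significantly above the same plate's solvent-only control wells, beyond their mean plus 3 SD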). The settings on record: HEK293 parental cells, thallium flux FluoZin2, ouabain; at 10 µM; baseline-ratio fluorescence slope, 10–20 s after thallium. On the technique in general: Counterscreens check selectivity or assay interference.

In assay [4] the target is Solute carrier family 12 member 5 (Homo sapiens) (UniProt Q9H2X9). Kind of assay: modulation of KCC2 thallium flux in HEK cells – cell-based, ouabain, retest, confirmation (AID 1717).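 Note: slope of initial-normalized fluorescence between seconds 10 and 20 after thallium.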 The settings on record: HEK293-KCC2, thallium flux FluoZin2 fluorescence, at 10 µM, bidirectional: low = inhibitor, high = activator.
A short description of assay [5]: native HEK Tl+ uptake effects, second counter-screen – HEK cells, counterscreen 2, counter-screen for KCC2 modulator project, confirmation (AID 1718;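 active = thallium flux slope above the same plate's solvent-control mean plus 3 SD in both duplicate wells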;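 note: run without ouabain in cells lacking the KCC2 cotransporter; slope of fluorescence scaled to its starting value between 10 and 20 s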). The note with it: HEK293 parental, thallium flux FluoZin-2 fluorescence slope; at 10 µM.

Some of the results follow. Results filed as inconclusive are left out. Values without a mark were called inactive. Active and inactive are the calls of the source.

Solute carrier family 12 member 5 (Homo sapiens), sequence (Q9H2X9 whole entry, looked up): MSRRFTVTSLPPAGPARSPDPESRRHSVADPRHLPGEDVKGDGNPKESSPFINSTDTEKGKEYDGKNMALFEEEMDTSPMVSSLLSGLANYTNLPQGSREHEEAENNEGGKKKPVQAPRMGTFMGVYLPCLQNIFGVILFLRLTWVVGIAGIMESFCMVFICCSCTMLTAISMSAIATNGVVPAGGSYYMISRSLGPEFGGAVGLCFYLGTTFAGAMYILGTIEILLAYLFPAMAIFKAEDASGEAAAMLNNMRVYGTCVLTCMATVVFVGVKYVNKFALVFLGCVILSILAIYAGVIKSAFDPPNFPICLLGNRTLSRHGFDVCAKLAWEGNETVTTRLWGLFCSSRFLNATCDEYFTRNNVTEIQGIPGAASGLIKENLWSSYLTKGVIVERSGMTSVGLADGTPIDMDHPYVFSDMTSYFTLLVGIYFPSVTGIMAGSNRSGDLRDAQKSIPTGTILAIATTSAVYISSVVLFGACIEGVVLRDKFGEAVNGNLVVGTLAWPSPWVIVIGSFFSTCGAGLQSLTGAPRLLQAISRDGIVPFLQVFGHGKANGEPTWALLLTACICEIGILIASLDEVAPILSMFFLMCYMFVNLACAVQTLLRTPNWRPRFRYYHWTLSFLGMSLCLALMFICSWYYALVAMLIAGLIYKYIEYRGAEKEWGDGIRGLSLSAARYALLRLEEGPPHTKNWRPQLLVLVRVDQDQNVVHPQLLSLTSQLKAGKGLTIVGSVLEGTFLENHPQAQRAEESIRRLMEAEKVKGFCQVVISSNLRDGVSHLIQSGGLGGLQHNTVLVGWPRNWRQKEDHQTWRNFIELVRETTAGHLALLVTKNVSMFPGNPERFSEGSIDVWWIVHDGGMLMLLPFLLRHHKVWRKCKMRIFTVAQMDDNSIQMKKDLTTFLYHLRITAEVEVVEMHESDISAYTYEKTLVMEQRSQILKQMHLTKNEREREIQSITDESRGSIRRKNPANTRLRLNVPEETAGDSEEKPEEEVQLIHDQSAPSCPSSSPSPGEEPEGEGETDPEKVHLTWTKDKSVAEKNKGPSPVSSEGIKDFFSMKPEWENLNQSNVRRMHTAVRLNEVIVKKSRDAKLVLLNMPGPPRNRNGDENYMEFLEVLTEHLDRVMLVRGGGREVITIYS

For the compound `COc1cc(NC(=O)c2ccccc2NS(=O)(=O)c2ccc(Cl)s2)cc(OC)c1`, the normalised thallium flux (F/F0 slope) in assay [1] was 0.00642. Moreover, the results for the normalized thallium flux (in the assay “PubChem AID 1714”; in assay [2]) were 0.00732 and 0.0336, respectively. In addition, the thallium flux rate (normalised fluorescence) in assay [3] was 0.00377. Besides, in assay [4], the raw Tl+ flux slope (below DMSO = inhibition, above = activation) is 0.0161 (active). Moreover, the thallium flux slope in assay [5] is 0.0111.

`CC(=O)NNc1cc(=O)c2c(=O)n(C)c(=O)n(C)c2[nH]1`: the normalised thallium flux (F/F0 slope) in assay [1] is 0.0167. Besides, the normalized thallium flux is 0.00524 in the assay “PubChem AID 1714” and 0.0281 in assay [2]. Moreover, the thallium flux rate (normalised fluorescence) in assay [3] was 0.00797. Further, the raw Tl+ flux slope (below DMSO = inhibition, above = activation) in assay [4] was 0.0159. Besides, the thallium flux slope in assay [5] was 0.0112.

For `O=C(NC(=S)N1CCc2ccccc21)c1ccco1`, the normalised thallium flux (F/F0 slope) in assay [1] was 0.00899 (active). For the same compound, the normalized thallium flux in the assay “PubChem AID 1714” was 0.0451 (active); in assay [2] it was 0.0395 (active). The thallium flux rate (normalised fluorescence) in assay [3] was 0.0311 (active). In addition, in assay [4], the raw Tl+ flux slope (below DMSO = inhibition, above = activation) is 0.0407 (active). For the same compound, the thallium flux slope in assay [5] was 0.0243 (active).

Take `O=C(CN(c1cccc(Cl)c1)S(=O)(=O)c1ccccc1)NN=C1CCCC1`: in assay [1], the normalised thallium flux (F/F0 slope) is 0.0069. Further, the normalized thallium flux was 0.00505 in the assay “PubChem AID 1714” and 0.0271 in assay [2]. Besides, the thallium flux rate (normalised fluorescence) in assay [3] is 0.00791. For the same compound, in assay [4], the raw Tl+ flux slope (below DMSO = inhibition, above = activation) was 0.0178. Also, the thallium flux slope in assay [5] is 0.00991.

Regarding `CCC(C)Cn1c(O)cc2nn(-c3nc4ccccc4s3)c(=O)c-2c1C` (stereo not given), in assay [1], the normalised thallium flux (F/F0 slope) is 0.00617. Also, the normalized thallium flux in the assay “PubChem AID 1714” was 0.0393 (active); in assay [2], 0.0456 (active). The thallium flux rate (normalised fluorescence) in assay [3] was 0.0308 (active). Moreover, the raw Tl+ flux slope (below DMSO = inhibition, above = activation) in assay [4] is 0.0409 (active). For the same compound, the thallium flux slope in assay [5] is 0.0328 (active).

For the compound `NS(=O)(=O)c1ccc(NC(=S)NC(=O)c2cccnc2)cc1`, the normalised thallium flux (F/F0 slope) in assay [1] is 0.00722. Also, the normalized thallium flux in the assay “PubChem AID 1714” was 0.00594 (active); in assay [2] it was 0.0316. Moreover, the thallium flux rate (normalised fluorescence) in assay [3] is 0.00846. Further, the raw Tl+ flux slope (below DMSO = inhibition, above = activation) in assay [4] was 0.019. The thallium flux slope in assay [5] is 0.0122.

Turning to `Cc1cs/c(=N\N=C\c2ccc(O)cc2)n1Cc1ccco1`, the normalised thallium flux (F/F0 slope) in assay [1] was 0.00586. The normalized thallium flux in “PubChem AID 1714” was 0.00375; in assay [2], 0.0253 (active). Also, in assay [3], the thallium flux rate (normalised fluorescence) was 0.00654. The raw Tl+ flux slope (below DMSO = inhibition, above = activation) in assay [4] is 0.0162. In assay [5], the thallium flux slope was 0.0101.

Regarding `Brc1ccc(C2=CC(c3ccco3)n3ncnc3N2)cc1` (stereo not given), the normalised thallium flux (F/F0 slope) in assay [1] is 0.00373 (active). Also, the results for the normalized thallium flux (in the assay “PubChem AID 1714”; in assay [2]) were 0.00178 (active) and 0.0209 (active), respectively. Also, the thallium flux rate (normalised fluorescence) in assay [3] is 0.00407 (active). Also, the raw Tl+ flux slope (below DMSO = inhibition, above = activation) in assay [4] is 0.00899 (active). For the same compound, the thallium flux slope in assay [5] is 0.00724 (active).

`COc1cccc(-c2nnc(NC(=O)c3ccc(S(=O)(=O)N(CC(C)C)CC(C)C)cc3)o2)c1`: the normalised thallium flux (F/F0 slope) in assay [1] is 0.0109. Further, the normalized thallium flux in the assay “PubChem AID 1714” was 0.0246 (active); in assay [2], 0.0331. The thallium flux rate (normalised fluorescence) in assay [3] is 0.0752 (active). In addition, the raw Tl+ flux slope (below DMSO = inhibition, above = activation) in assay [4] was 0.0359 (active). The thallium flux slope in assay [5] is 0.0148 (active).

Consider `O=C(N/N=C/c1coc2ccccc2c1=O)c1cc2ccccc2o1`, for which the normalised thallium flux (F/F0 slope) in assay [1] is 0.0123. Further, the normalized thallium flux in “PubChem AID 1714” is 0.0194 (active); in assay [2], 0.0374. For the same compound, the thallium flux rate (normalised fluorescence) in assay [3] is 0.0141 (active). For the same compound, in assay [4], the raw Tl+ flux slope (below DMSO = inhibition, above = activation) is 0.0271 (active). The thallium flux slope in assay [5] was 0.0106.

Consider `COC(=O)c1sccc1NC(=O)c1cc(OC)c(OC)c(OC)c1`, for which the normalised thallium flux (F/F0 slope) in assay [1] is 0.00806. The normalized thallium flux is 0.00564 in the assay “PubChem AID 1714” and 0.029 in assay [2]. Besides, in assay [3], the thallium flux rate (normalised fluorescence) was 0.00681. Also, in assay [4], the raw Tl+ flux slope (below DMSO = inhibition, above = activation) is 0.0198. Moreover, the thallium flux slope in assay [5] was 0.00953.

As to `O=C(COC(=O)c1ccc(Oc2ccccc2)cc1)Nc1nnc(-c2ccccc2)o1`, the normalised thallium flux (F/F0 slope) in assay [1] was 0.00704. Also, the normalized thallium flux is 0.0517 (active) in “PubChem AID 1714” and 0.0474 (active) in assay [2]. Further, the thallium flux rate (normalised fluorescence) in assay [3] was 0.0357 (active). Besides, in assay [4], the raw Tl+ flux slope (below DMSO = inhibition, above = activation) was 0.0424 (active). Also, the thallium flux slope in assay [5] was 0.0346 (active).

`CNC(=O)/C(=C\C=C\c1ccccc1)NC(=O)c1ccc([N+](=O)[O-])cc1`: the normalised thallium flux (F/F0 slope) in assay [1] was 0.00733. Moreover, the normalized thallium flux in “PubChem AID 1714” was 0.00498; in assay [2] it was 0.0219 (active). For the same compound, the thallium flux rate (normalised fluorescence) in assay [3] is 0.00796. Also, the raw Tl+ flux slope (below DMSO = inhibition, above = activation) in assay [4] was 0.0141 (active). Also, the thallium flux slope in assay [5] is 0.0103.

Consider `Cc1cccc(NS(=O)(=O)c2ccc(C)c(C(N)=O)c2)c1`, for which, in assay [1], the normalised thallium flux (F/F0 slope) was 0.00589. The normalized thallium flux was 0.00471 in “PubChem AID 1714” and 0.0297 in assay [2]. In assay [3], the thallium flux rate (normalised fluorescence) was 0.00787. Also, the raw Tl+ flux slope (below DMSO = inhibition, above = activation) in assay [4] was 0.0187. Further, in assay [5], the thallium flux slope is 0.0102.

On to `COc1ccc(C(=O)NN(C)c2nc(-c3ccccc3)cc(C)c2S(C)(=O)=O)cc1`, for which, in assay [1], the normalised thallium flux (F/F0 slope) is 0.0121 (active). Besides, the normalized thallium flux in the assay “PubChem AID 1714” was 0.0071; in assay [2], 0.0316. Also, the thallium flux rate (normalised fluorescence) in assay [3] is 0.00831. Also, in assay [4], the raw Tl+ flux slope (below DMSO = inhibition, above = activation) is 0.0204. Also, in assay [5], the thallium flux slope was 0.0107.

On to `CCc1cc(-c2n[nH]c(=S)n2CC(C)C)cs1`, for which the normalised thallium flux (F/F0 slope) in assay [1] was 0.0137 (active). In addition, the normalized thallium flux was 0.0351 (active) in the assay “PubChem AID 1714” and 0.0359 in assay [2]. Further, the thallium flux rate (normalised fluorescence) in assay [3] was 0.0146 (active). In assay [4], the raw Tl+ flux slope (below DMSO = inhibition, above = activation) was 0.0381 (active). The thallium flux slope in assay [5] was 0.0129 (active).

`CCCCn1c(=S)[nH]c2ccccc2c1=O`: the normalised thallium flux (F/F0 slope) in assay [1] is 0.05 (active). For the same compound, the normalized thallium flux was 0.179 (active) in “PubChem AID 1714” and 0.0834 (active) in assay [2]. Moreover, the thallium flux rate (normalised fluorescence) in assay [3] is 0.114 (active). In assay [4], the raw Tl+ flux slope (below DMSO = inhibition, above = activation) is 0.145 (active). Besides, the thallium flux slope in assay [5] was 0.0577 (active).

Turning to `CN(C)S(=O)(=O)c1cccc(NC(=S)N/N=C/C(=O)c2ccccc2)c1`, the normalised thallium flux (F/F0 slope) in assay [1] is 0.014 (active). The values for the normalized thallium flux (in “PubChem AID 1714”; in assay [2]) were 0.0308 (active) and 0.0323, respectively. Moreover, the thallium flux rate (normalised fluorescence) in assay [3] is 0.0158 (active). Moreover, in assay [4], the raw Tl+ flux slope (below DMSO = inhibition, above = activation) was 0.0279. In addition, the thallium flux slope in assay [5] was 0.0129 (active).

Turning to `COc1ccc(Oc2c(Cl)cnn(-c3ccccc3)c2=O)cc1`, the normalised thallium flux (F/F0 slope) in assay [1] was 0.00949. The normalized thallium flux was 0.0065 in the assay “PubChem AID 1714” and 0.0314 in assay [2]. For the same compound, in assay [3], the thallium flux rate (normalised fluorescence) is 0.00741. Besides, in assay [4], the raw Tl+ flux slope (below DMSO = inhibition, above = activation) is 0.0166 (active). For the same compound, the thallium flux slope in assay [5] was 0.00996.

For the compound `C=CCn1c(=S)[nH]c2scc(-c3ccco3)c2c1=O`, in assay [1], the normalised thallium flux (F/F0 slope) was 0.0122 (active). Moreover, the values for the normalized thallium flux (in “PubChem AID 1714”; in assay [2]) were 0.0771 (active) and 0.0916 (active), respectively. Further, in assay [3], the thallium flux rate (normalised fluorescence) was 0.0914 (active). Also, the raw Tl+ flux slope (below DMSO = inhibition, above = activation) in assay [4] was 0.0814 (active). For the same compound, in assay [5], the thallium flux slope was 0.0843 (active).

Values taken from PubChem BioAssay.
